In PubChem BioAssay AID1671190 (National Center for Advancing Translational Sciences (NCATS), 2021):
The whole screen tested about 580,000 compounds, of which about 6,100 (1.1%) were called active. Roughly 15% stayed inconclusive and do not appear here. The sample holds actives, similar compounds and a random draw of the others, so the mix is not that of the screen. Unmarked numbers belong to inactive results. Calls follow the shape of the dose curve; as a rule, active = well fitted inhibition curve with a large enough effect; inconclusive = small, poorly fitted or top-dose-only effect, or another doubt; inactive = no such curve, though single readings can be large or run the other way.

target: Polyunsaturated fatty acid lipoxygenase ALOX12 (Homo sapiens) (UniProt P18054); assay: Primary qHTS assay for inhibitors of human arachidonate 12S-lipoxygenase (ALOX12): Round 2; conditions: purified 12hLO, xylenol orange hydroperoxide absorbance; series mostly up to 108 µM; activity change, negative = inhibition: at the top concentration
Source text: Assay Provider: Theodore R. Holman Ph.D. University of California, Santa Cruz, California Human lipoxygenase 12hLO is a member of the closely related lipoxygenase family of enzymes which catalyze the site-specific oxidation of arachidonic acid to various hormone precursor molecules and as such is a candidate for drug development in a variety of disease areas, such as cancer and inflammation. Inhibition of 12hLO activity was screened by utilizing arachidonic acid as a substrate. The extent of hydroperoxide product formation was measured by a secondary chromogenic reaction in which xylenol orange (XO, Sigma-Aldrich, cat. number 39,818-7) reacts with the ferric ions produced from the reaction between the hydroperoxide and ferrous ions. The Fe (III)-XO complex is characterized with red-shifted absorbance at 560 nm. A purified preparation of human 12hLO was supplied by Dr. Holman laboratory, University of California, Santa Cruz.
PROTOCOL TABLE SEQUENCE No. (e.g., 1, 2, 3, etc.); […] (e.g., Cells, Incubation, Reagent, etc.); VALUE; DESCRIPTION 1; Enzyme; 3 uL; 150 nM 12hLO enzyme solution dispensed in 1536-well Greiner black, clear bottom plates. 2; Compound; 23 nL; compounds and controls were added. 3; Incubate; 15 min; room temperature. 4; Substrate; 1 uL; 40 uM arachidonic acid (final concentration). 5; Incubate; 30 min; room temperature. 6; Reagent; 4 uL; Fe-XO solution was added to each well. 7; Incubation; 30 min; room temperature 8; Detector; absorbance; Read 1 at 405 nm absorbance using ViewLux (Perkin-Elmer) CCD imager. 9; Detector; absorbance; Read 2 at 573 nm absorbance using ViewLux (Perkin-Elmer) CCD imager. NOTES (numbers refer to sequence above) 1; 150 nM 12hLO (final concentration) in buffer solution (25 mM Hepes, 0.01% Triton X-100, pH 7.0) was dispensed in columns 1, 2, 5-48. Column 1 is neutral (100% activity). Buffer only was dispensed in columns 3 and 4 as no enzyme negative controls. The plates were covered with metal lids with gas-exchange holes. 2; Compounds were pin transferred via a Kalypsys Pin Tool (Wako USA) in column 5-48. Control compound was transferred in column 2, titration of nordihydroguaiaretic acid (NDGA, Sigma-Aldrich, N5023) with top concentration of 20 mM in DMSO then 1:3 dilution in duplicate. Dilution factor of 23 nL into 4 uL final assay volume. 3; Covered assay plates were incubated for 15 min at room temperature. 4; Substrate was added to start the reaction; 40 uM arachidonic acid (Sigma-Aldrich, St. Louis, MO) was dispensed throughout the plate. 6; Chromogenic detection reagent solution (divalent iron/xylenol orange, Fe-XO) was added to each well: 200 uM xylenol orange, 300 uM ferrous ammonium sulfate prepared freshly in 50 mM sulfuric acid. 8, 9; Two absorbance readouts were obtained at 405 nm and at 573 nm using a ViewLux high-throughput CCD plate imager (Perkin-Elmer). The 573 to 405 (Read 2 / Read 1) absorbance ratio was used to compute reaction progress.
% is scaled to controls: 0 for no effect and ±100 for the full control effect; potency is read from the fitted curve at half-maximal effect.

Sequence of Polyunsaturated fatty acid lipoxygenase ALOX12 (Homo sapiens) (P18054 whole entry, looked up): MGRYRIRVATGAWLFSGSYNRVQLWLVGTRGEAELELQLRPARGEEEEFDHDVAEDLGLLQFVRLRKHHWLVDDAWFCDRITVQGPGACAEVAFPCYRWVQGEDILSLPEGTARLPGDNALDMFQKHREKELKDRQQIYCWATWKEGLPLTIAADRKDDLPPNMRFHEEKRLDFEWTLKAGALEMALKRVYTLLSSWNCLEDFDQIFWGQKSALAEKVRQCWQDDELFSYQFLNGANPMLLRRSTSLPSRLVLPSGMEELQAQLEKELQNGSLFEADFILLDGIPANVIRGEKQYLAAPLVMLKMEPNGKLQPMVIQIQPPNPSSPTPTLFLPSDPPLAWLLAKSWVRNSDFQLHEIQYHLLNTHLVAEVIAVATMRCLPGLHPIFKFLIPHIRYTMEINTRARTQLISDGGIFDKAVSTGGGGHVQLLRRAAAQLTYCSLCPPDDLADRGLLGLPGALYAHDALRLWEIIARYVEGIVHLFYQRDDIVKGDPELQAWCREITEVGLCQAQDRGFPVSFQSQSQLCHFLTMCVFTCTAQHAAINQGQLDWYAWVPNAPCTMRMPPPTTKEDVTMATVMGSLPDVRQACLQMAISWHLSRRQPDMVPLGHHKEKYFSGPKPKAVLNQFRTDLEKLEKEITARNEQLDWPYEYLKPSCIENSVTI

| Compound | activity change, negative = inhibition | Potency |
| --- | --- | --- |
| CCc1nc2nc3c(cn2n1)C(=O)CC(c1ccc(Cl)cc1)C3 (configuration not stated) | -5.2% | – |
| Cc1ccc(S(=O)(=O)N2CCCC(C(=O)O)C2)cc1F (configuration not stated) | -9.4% | – |
| C/C(=N\NC(=O)c1cc2c(s1)CCC(C)C2)c1cccnc1 (configuration not stated) | – | 5.01 µM (active) |
| COc1cc(C2/C(=C(\O)c3ccc4c(c3)CC(C)O4)C(=O)C(=O)N2c2nnc(C)s2)cc(OC)c1OC (configuration not stated) | -22.7% | – |
| COc1ccc2cc(C(=O)C3CCCN(C(=O)c4sc(C)nc4C)C3)ccc2c1 (configuration not stated) | -0.7% | – |
| O=C(OC12CC3CC(CC(C3)C1)C2)c1ccc(NCc2cc(O)ccc2O)cc1 | – | 31.6 µM (active) |
| CCOC(=O)c1ccc(NC(=O)N2Cc3[nH]cnc3C[C@H]2c2nc(-c3ccc(Cl)cc3)no2)cc1 | 37.1% | – |
| O=c1[nH]c(CCl)nc2cc(-c3ccc(Cl)cc3)sc12 | 106% | – |
| COC(=O)c1ccc2nc(-c3cccc(Br)c3)c(Cc3ccc(OC)cc3C)n2c1 | – | 7.94 µM (active) |
| CN(C)c1ccc(C=C2C(=O)OC3(CCCC3)OC2=O)cc1 | – | 44.7 µM (active) |
| O=C(Nc1cc(F)ccc1F)c1cc(C2CC2)nn1-c1ccccc1 | 28.5% | – |
| O=C(c1cccc(Br)c1)N1CCC(CCc2ccc(O)cc2)CC1 | -3.12% | – |
| Cn1c(=O)n(C)c2cc(SCc3ccco3)c(NC(=O)c3ccc(C(C)(C)C)cc3)cc21 | – | 8.91 µM (active) |
| COc1cccc(-c2cc(NC(C)=O)c3ncc(-c4cccc(C(C)=O)c4)n3c2)c1 | -5.38% | – |
| O=C(Nc1ccc2nc(SCCOc3ccccc3)sc2c1)c1ccco1 | -28.3% | – |
| FC(F)(F)c1ccccc1-c1cc(NCc2ccccc2)ncn1 | – | 15.8 µM (active) |
| CC(CNC(=O)c1cc2ccccc2s1)N1CCCC1 (configuration not stated) | -16.1% | – |
| Cc1ccc(CN2CCN(c3nc4ccccc4o3)CC2CCO)cc1 (configuration not stated) | 15.7% | – |
| CC1(C)N=C(SCc2ccccc2Cl)c2ccccc2N1 | -9.25% | – |
| COCCN1C(=O)C(O)=C(C(=O)c2ccc(C)o2)C1c1ccc(O)c(OC)c1 (configuration not stated) | – | 17.8 µM (active) |
| Cc1scc(C(=O)NNC(=S)NCC(C)C)c1C | -23.5% | – |
| CCN(c1ccc(Cl)cc1)S(=O)(=O)c1nnc(NC(=O)c2ccco2)s1 | -23.8% | – |
| Cc1[nH]n(C(N)=S)c(=O)c1N=Nc1ccc(Cl)cc1Cl | -80.5% | – |
| Cc1ccc(C(=O)N/C(=C\c2ccco2)C(=O)N2CCSCC2)cc1C | 14.6% | – |
| CCCc1cc(=O)oc2c(C)c(OCC(=O)c3ccc(-c4ccccc4)cc3)ccc12 | 8.56% | – |
| CC(=O)c1sc(Nc2ccc(C)c(C)c2)nc1C | -9.89% | – |

| Compound | activity change, negative = inhibition | Potency |
| --- | --- | --- |
| O=C(OCc1nc2ccccc2o1)c1ccc2ccccc2c1 | 9.47% | – |
| Cc1ccc(Cl)c(OC(C)C(=O)NN)c1 (configuration not stated) | 10.7% | – |
| CCOc1cc2[nH]c(=O)n(Cc3ccc(C(=O)NCCN(CC)CC)cc3)c(=O)c2cc1OCC | 8.46% | – |
| CCOC(=O)N1CCN(Cc2nc(Cc3cccc(C(F)(F)F)c3)no2)CC1 | 15.8% | – |
| CN(Cc1ccco1)c1cc(-c2ccccc2C(F)(F)F)ncn1 | -17.5% | – |
| O=C(OCc1ccccc1)N1CCOCC12CCN(Cc1cccc(O)c1)CC2 | 18.9% [at 176 µM] | – |
| COc1ccc(CCNc2ncnc3c2cnn3-c2ccc(C)cc2)cc1 | – | 28.2 µM (active) |
| CC(C)OC(=O)c1ccc(NCc2cc(O)ccc2O)cc1Cl | – | 10 µM (active) |
| O=C(CCc1ccccc1)Nc1ccc(Cl)c(C(F)(F)F)c1 | -15.2% | – |
| CCCN(C)C(=O)CCC[C@H]1NC[C@@H]2C[C@H]1CN(Cc1ccccc1)C2 | -0.277% | – |
| CC(Sc1cc(F)ccc1F)C(=O)Nc1ccnn1C(C)C (configuration not stated) | -13.5% | – |
| Cc1ccc([C@H]2N[C@]3(CCCN(Cc4ccccc4)C3=O)[C@H]3C(=O)N(Cc4ccccc4)C(=O)[C@@H]23)cc1 | -20.9% | – |
| O=C(NC1CCCCCC1)C1CCN(C(=O)c2ccc(Cl)cc2)CC1 | 240% | – |
| Cc1ccccc1CN(CC1CCCO1)C(=O)c1cccc(CCC(C)(C)O)c1 (configuration not stated) | 80.5% | – |
| Cc1ccccc1NC(=O)CSc1nnc(C)n1-n1cccc1 | 0.567% | – |
| COc1ccc(C2=C(C)C(=NC(C)C34CC5CC(CC(C5)C3)C4)NS2(=O)=O)cc1 (configuration not stated) | 1.75% | – |
| Cc1ccc(NC(=O)CCC2CCCC2)c(C)c1 | -24.1% | – |
| COc1cccc(C2/C(=C(/O)c3ccc(F)cc3)C(=O)C(=O)N2CCN(C)C)c1 (configuration not stated) | 22.4% | – |
| CC(C)c1cccc(NC(=O)Cc2n[nH]c(=O)c3ccccc23)c1 | 6.42% | – |
| O=C(Cn1c(=O)n(CCc2ccccc2)c(=O)c2sccc21)c1ccc(Cl)cc1 | – | 22.4 µM (active) |
| CC1(C)C2CC[C@]3(C)C(CC=C4[C@@H]5C[C@@](C)(CO)CC[C@]5(C(=O)O)CC[C@]43C)[C@@]2(C)CC[C@@H]1O (some centres not stated) | 15.7% | – |
| CCN(CC)S(=O)(=O)c1ccc(-c2csc(-c3ccc(OC)c(OC)c3)n2)cc1 | -13.9% | – |
| CC(NS(=O)(=O)c1ccc(F)cc1Cl)C(=O)N1CCCC1 (configuration not stated) | 1.67% | – |
| Cc1ccc(C)c(N2CCN(c3ccc4cc(S(=O)(=O)N5CCC(C)CC5)ccc4n3)CC2)c1 | – | 50.1 µM (active) |
| O=C(NN=Cc1ccco1)C(=O)Nc1ccc(Cl)c([N+](=O)[O-])c1 | 20.7% | – |
| Cc1cnc(CNc2cc(-c3c(C)noc3C)ncn2)cn1 | -20.8% | – |
